Laboratory results as given in PMC7819943, “Rice protein-binding microarrays: a tool to detect cis-acting elements near promoter regions in rice”.
Whole data set: some 39,000 sequences, median “fluorescence intensity (a.u.)” near 4,300, cut for the highest 2% near 39,000. The sample holds the highest values, similar sequences and a random draw of the others, so the mix is not that of the screen.

target: T1, OsSMF1 (Oryza sativa, UniProt Q6ZLB0 1-436); assay: protein-binding microarray (RPBM); PBS, 2% BSA, 51.3 ng/ul salmon testes DNA, 50 uM zinc acetate, 200 nM TF, 25 C, 1 h; high values mean tight binding; conditions: protein: recombinant; tags: N-terminal polyhistidine and DsRed monomer fusion (pET32a); chain copies: 2; label: CyDye5-dUTP incorporated in the synthesized complementary strand; 3' TTTTT single-stranded linker to array surface; dsDNA, one strand shown
T1 sequence: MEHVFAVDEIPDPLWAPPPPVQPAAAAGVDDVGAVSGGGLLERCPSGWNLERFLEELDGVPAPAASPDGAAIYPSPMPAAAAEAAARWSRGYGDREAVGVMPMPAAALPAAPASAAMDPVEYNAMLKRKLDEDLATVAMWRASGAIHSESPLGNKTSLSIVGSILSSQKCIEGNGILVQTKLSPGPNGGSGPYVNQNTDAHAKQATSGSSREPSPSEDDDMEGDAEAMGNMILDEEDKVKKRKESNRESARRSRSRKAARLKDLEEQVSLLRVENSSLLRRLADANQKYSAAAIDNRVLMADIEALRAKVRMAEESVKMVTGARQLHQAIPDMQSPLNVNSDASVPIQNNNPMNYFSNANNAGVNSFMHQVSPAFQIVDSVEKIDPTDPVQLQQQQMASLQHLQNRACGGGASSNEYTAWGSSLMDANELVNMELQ
Method in brief: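 Binding signal here means per-feature fluorescence intensity in arbitrary units. The values were read on an Axon 4000B scanner after a custom Agilent array, double-stranded by primer extension with Cy5-dUTP, was incubated with 200 nM protein at 25 °C for 1 h in PBS with 2% BSA, salmon testes DNA and 50 µM zinc acetate, then washed. The proteins were transcription factors with an N-terminal polyhistidine tag and DsRed, expressed in E. coli BL21-CodonPlus and purified on Ni–NTA.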

Question: Which binding signal does the source give for “ATCCCATCGCGCCACGCGAGCTCGATCGATCGAGGTGTGTCGGAGTCACCTAGTGCAG” here?
Answer: Its binding signal is 3490 fluorescence intensity (a.u.).

Question: “AGTATCTCTTTCACAAAAGCCTACGTCATCTTTAAATTAGCGGAGTCACCTAGTGCAG” was tested. Which binding signal did it give?
Answer: The binding signal was 5060 fluorescence intensity (a.u.).

Question: How did the binding signal turn out when “TACCGTCCCTCAACTTTATGTCGAGTCTATATGACATACCCGGAGTCACCTAGTGCAG” was run?
Answer: The binding signal was 4220 fluorescence intensity (a.u.).

Question: With “CGCCTCTGCGGTCTCCTTCGTCACCCGCGCGTCAACCAACCGGAGTCACCTAGTGCAG” as the sequence, how does the binding signal read?
Answer: The binding signal was 4290 fluorescence intensity (a.u.).

Question: Which binding signal does the source give for “CCACCGCCGCCACACAGTCCGCTTCGGTTCCCCGTTTCCGCGGAGTCACCTAGTGCAG” here?
Answer: The binding signal was 65500 fluorescence intensity (a.u.).

Question: For “AAACCCAATCCAGTTAGGAATAGAACATTAGATATCCAACCGGAGTCACCTAGTGCAG”, which binding signal is on record?
Answer: The binding signal was 3940 fluorescence intensity (a.u.).

Question: With “CGTCCACGTCCATCTCCGCCGCTGACAGCACCAGCTCTTCCGGAGTCACCTAGTGCAG” as the sequence, how does the binding signal read?
Answer: The binding signal was 5020 fluorescence intensity (a.u.).

Question: With “TCTCTCTCACTCTTCTCTTGCAGGCCTGCGTGGCATACTACGGAGTCACCTAGTGCAG” as the sequence, how does the binding signal read?
Answer: Its binding signal is 7430 fluorescence intensity (a.u.).

Question: With “TTGGAATGCTGAAATTATTAGGGGACTATTCAAATTGATGCGGAGTCACCTAGTGCAG” as the sequence, how does the binding signal read?
Answer: Its binding signal is 39200 fluorescence intensity (a.u.).

Question: For “TCAATCATGAGGACATGGTAATATATTGCTTGTGTTGCTTCGGAGTCACCTAGTGCAG”, which binding signal is on record?
Answer: The binding signal was 3550 fluorescence intensity (a.u.).

Question: Which binding signal does the source give for “TATCCAGGCGCACGACACTTGACAACTCTGTACTACGTAGCGGAGTCACCTAGTGCAG” here?
Answer: The binding signal was 38900 fluorescence intensity (a.u.).

Question: With “TTACACGTTAAGAAAGTGCTAAGTAAACAAGACTGCCTGACGGAGTCACCTAGTGCAG” as the sequence, how does the binding signal read?
Answer: The binding signal was 17700 fluorescence intensity (a.u.).

Question: For “ATCCACGAGGGCAAGCAAGCAAGCAAGCTCCACCTCTCTGCGGAGTCACCTAGTGCAG”, which binding signal is on record?
Answer: The binding signal was 3220 fluorescence intensity (a.u.).

Question: For “AATACTGAATACTAGTGCAACGTCATTGAAAATTTTATCCCGGAGTCACCTAGTGCAG”, which binding signal is on record?
Answer: Its binding signal is 5090 fluorescence intensity (a.u.).

Question: “GGGAGGACGAAGGAACGCCAATACCGACATTGCTCAAGCTCGGAGTCACCTAGTGCAG” was tested. Which binding signal did it give?
Answer: The binding signal was 65300 fluorescence intensity (a.u.).

Question: Which binding signal does the source give for “TTTTGGGCCTCCTGTGACCTACATGGGCCGCACTTCTTTCCGGAGTCACCTAGTGCAG” here?
Answer: The binding signal was 25900 fluorescence intensity (a.u.).

Question: Which binding signal does the source give for “AGAGCTGAGCCTTATGTGTGGTCTGTCTGTGCCTAGTCGACGGAGTCACCTAGTGCAG” here?
Answer: The binding signal was 48400 fluorescence intensity (a.u.).

Question: “AGGTGGAGGCGCCGGTGTGGGTGGTGGAGCGGGAGGAGGTCGGAGTCACCTAGTGCAG” was tested. Which binding signal did it give?
Answer: Its binding signal is 4096 fluorescence intensity (a.u.).

Question: For “TGATAATAATTATTTCTTGGTCTTTAAATTAAGGGTGATTCGGAGTCACCTAGTGCAG”, which binding signal is on record?
Answer: Its binding signal is 14800 fluorescence intensity (a.u.).

Question: Which binding signal does the source give for “GACACTTACAAGCACTGCGGCGTTACCATTTTATGGAACTCGGAGTCACCTAGTGCAG” here?
Answer: Its binding signal is 3220 fluorescence intensity (a.u.).

Question: For “GAAACAAACACATCAGATGACGTTTGTTGAAATGCCTAACCGGAGTCACCTAGTGCAG”, which binding signal is on record?
Answer: The binding signal was 5000 fluorescence intensity (a.u.).

Question: “CCGGCCACCGCCCTCCCGCCGCACGGGCCACCGGCCACCGCGGAGTCACCTAGTGCAG” was tested. Which binding signal did it give?
Answer: Its binding signal is 3460 fluorescence intensity (a.u.).

Question: For “AACCCTAAGACTAGAGGCGGGCTGGAGCGTGGAGGCGGGACGGAGTCACCTAGTGCAG”, which binding signal is on record?
Answer: Its binding signal is 3240 fluorescence intensity (a.u.).

Question: “CAAACTTCTAACCTTTTCATCACATCAAAACTTTTCTATACGGAGTCACCTAGTGCAG” was tested. Which binding signal did it give?
Answer: Its binding signal is 63600 fluorescence intensity (a.u.).

Question: Which binding signal does the source give for “TCACCAATCACCTGCCCTCACACCAACACGCCACGCGAACCGGAGTCACCTAGTGCAG” here?
Answer: The binding signal was 3750 fluorescence intensity (a.u.).

Question: Which binding signal does the source give for “TTTTGGTCATTTTACCATATGACTTTGTTTTGGTAATTTGCGGAGTCACCTAGTGCAG” here?
Answer: Its binding signal is 3210 fluorescence intensity (a.u.).

Question: How did the binding signal turn out when “GATATCACAACCTGACCCACATTAGTCACACGCACTCACACGGAGTCACCTAGTGCAG” was run?
Answer: The binding signal was 3790 fluorescence intensity (a.u.).

Question: How did the binding signal turn out when “CGGTTGAATTGTTCTTGGCATCATCGGGTGTAACCGTGTACGGAGTCACCTAGTGCAG” was run?
Answer: Its binding signal is 3350 fluorescence intensity (a.u.).

Question: For “AATCAATCCATTAATATTTAACATGATCAGGCATTAGTCGCGGAGTCACCTAGTGCAG”, which binding signal is on record?
Answer: The binding signal was 3580 fluorescence intensity (a.u.).

Question: With “AAGATCATCACAATTCATCACTCACAACCACATCACATCCCGGAGTCACCTAGTGCAG” as the sequence, how does the binding signal read?
Answer: Its binding signal is 3260 fluorescence intensity (a.u.).

Question: Which binding signal does the source give for “ACAACAGCTCGATCCATCCACGCGCGCGTGACGGCTCGGCCGGAGTCACCTAGTGCAG” here?
Answer: The binding signal was 4690 fluorescence intensity (a.u.).

Question: Which binding signal does the source give for “CATCGGTCATGGTGGCGTTGGTCATGTTGGCATGGCCGTCCGGAGTCACCTAGTGCAG” here?
Answer: Its binding signal is 44000 fluorescence intensity (a.u.).

Question: Which binding signal does the source give for “CCAGGCACCGACCTGTAGTTGCATCAGCAAACCATGGCTGCGGAGTCACCTAGTGCAG” here?
Answer: Its binding signal is 4690 fluorescence intensity (a.u.).

Question: Which binding signal does the source give for “AGCTATCATGTAAGCGTCACGTCAATGCGATGCAGGGGCGCGGAGTCACCTAGTGCAG” here?
Answer: The binding signal was 4630 fluorescence intensity (a.u.).

Question: “GACATTTACATGTACTGATTGCTGATTGCCATTGATTCATCGGAGTCACCTAGTGCAG” was tested. Which binding signal did it give?
Answer: The binding signal was 22800 fluorescence intensity (a.u.).

Question: “TGTTTGTCGTGACTTAGCTTAGTTGTTGCTGTTGTTGAGCCGGAGTCACCTAGTGCAG” was tested. Which binding signal did it give?
Answer: The binding signal was 3400 fluorescence intensity (a.u.).

Question: How did the binding signal turn out when “GTTTTGGTATTGGCTATAAAATGACATGGATGTTATTGGACGGAGTCACCTAGTGCAG” was run?
Answer: Its binding signal is 4760 fluorescence intensity (a.u.).

Question: With “TTTTCGATATATAATTGCCACGTAAGCGTCACGTCAATGCCGGAGTCACCTAGTGCAG” as the sequence, how does the binding signal read?
Answer: The binding signal was 34300 fluorescence intensity (a.u.).

Question: With “CCTATTCCTTGTCACTATGACACCGTCATATATCTATGCACGGAGTCACCTAGTGCAG” as the sequence, how does the binding signal read?
Answer: The binding signal was 3420 fluorescence intensity (a.u.).

Question: With “GCCCCGCGGCTTCCGGCTGCCGTCGCCGCGAGCCCCGTGGCGGAGTCACCTAGTGCAG” as the sequence, how does the binding signal read?
Answer: The binding signal was 5050 fluorescence intensity (a.u.).

Question: With “CACTCTCCTCCTACACTGCATGCTGCTGCTGACGTGGCTCCGGAGTCACCTAGTGCAG” as the sequence, how does the binding signal read?
Answer: The binding signal was 24900 fluorescence intensity (a.u.).

Question: For “CAATTCATCTATAACTAATTTAATAGTCAATTCATACAATCGGAGTCACCTAGTGCAG”, which binding signal is on record?
Answer: Its binding signal is 44100 fluorescence intensity (a.u.).

Question: How did the binding signal turn out when “ACCTGCCCAACCCCAACCCCAACCCTCTCCTCTCCGCCCACGGAGTCACCTAGTGCAG” was run?
Answer: Its binding signal is 3710 fluorescence intensity (a.u.).
